Measured values: PubChem BioAssay (EPA / NIEHS)
Inconclusive results are not listed. Calls of active or inactive are those of the source. Rule for the calls, unless noted: active = hit-call score of the fitted dose curve at least 0.9, where 1 is the maximum; inconclusive = response in the unintended direction; inactive = score below 0.9.

assay: Tanguay_ZF_120hpf_NC_legacy: (Legacy) Oregon State University Tanguay Lab 120 Hour Post-fertilization zebrafish Assay for Notochord and Tail Malformation (AID 2283656)
In short: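 Dechorionated Tropical 5D wild-type zebrafish embryos, one per well from 6 hpf, statically exposed to 120 hpf at 28C in 0.64% DMSO final. Notochord distortion scored present/absent by brightfield; dead embryos excluded.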

Compound	outcome
CCCCC(CC)COC(=O)CCCCCCCCC(=O)OCC(CC)CCCC (stereo not drawn)	inactive
C=CCCCCCCCCC(=O)O	inactive
CNS(=O)(=O)c1cc(C(=O)N2CCC(CCN3C4CCC3CC(n3c(C)nc5ccccc53)C4)(c3cccc(F)c3)CC2)c(Cl)cc1F (stereo not drawn)	inactive
COC(=O)c1c(Cl)c(Cl)c(C(=O)OC)c(Cl)c1Cl	inactive
CCOCCO	inactive
CC1=CC(=O)CC(C)(C)C1	inactive
O=C1CCC(N2C(=O)c3ccccc3C2=O)C(=O)N1 (stereo not drawn)	inactive
COc1ccc(-n2nc(C(F)F)cc2-c2ccc(S(C)=O)cc2)cc1 (stereo not drawn)	inactive
C1=CCCC=CCCC=CCC1	inactive
CCCC(=O)OCC	inactive
Cc1ccc(C)c(O)c1	inactive
COC(=O)CC(=O)OC	inactive
CCCCC(CC)COC(=O)c1ccc(C(=O)OCC(CC)CCCC)cc1 (stereo not drawn)	inactive
CC(C)=CCC/C(C)=C/CO	inactive
CNCc1ccc(NC(=O)c2c[nH]c3c2C(=O)CCC3)cc1	inactive
CCCCCCCCCCCCCCCO	inactive
COC(=O)c1ccccc1O	inactive
CCc1cc(SCc2sc(-c3ccc(C(F)(F)F)cc3)nc2CN2CCN(c3ccc(OC)cc3)CC2)ccc1OCC(=O)O	inactive
COc1ccc(/C=C/S(=O)(=O)NC(=O)c2ccc(C)cc2Cl)cc1	inactive
CCOCCOCCOCCO	inactive
Cc1ccc(S(=O)(=O)O)cc1C	inactive
CC(=O)OCCC(C)C	inactive
O=C(O)CC(O)C(=O)O (stereo not drawn)	inactive
O=C1CCCCCN1	inactive
CC(C)CCCCCCCOC(=O)CCCCC(=O)OCCCCCCCC(C)C	inactive
Clc1nc(Cl)c(Cl)c(Cl)c1Cl	inactive
Cn1c(=O)c2c(ncn2C)n(C)c1=O	inactive
CC[C@H]1CC[C@H](NCc2cc3c(cc2OC)[C@H]2C[C@H]2C(=O)N3C)[C@H](c2ccccc2)N1	inactive
O=C1OC(=O)C2C3C=CC(C3)C12 (stereo not drawn)	inactive

assay: Tanguay_ZF_120hpf_TR_legacy: (Legacy) Oregon State University Tanguay Lab 120 Hour Post-fertilization zebrafish Assay for Touch Response (AID 2283667)
In short: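 Tropical 5D wild-type zebrafish embryos were exposed statically in sealed, foil-covered plates at 28C until 120 hpf, with 0.64% (vol/vol) final DMSO. Touch response was scored as present or absent; embryos that died were not scored.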

Compound	outcome	AC50
CCCCC(CC)COC(=O)CCCCCCCCC(=O)OCC(CC)CCCC (stereo not drawn)	inactive	
C=CCCCCCCCCC(=O)O	inactive	
CNS(=O)(=O)c1cc(C(=O)N2CCC(CCN3C4CCC3CC(n3c(C)nc5ccccc53)C4)(c3cccc(F)c3)CC2)c(Cl)cc1F (stereo not drawn)	inactive	
CCOCCO	inactive	
COc1ccc(-n2nc(C(F)F)cc2-c2ccc(S(C)=O)cc2)cc1 (stereo not drawn)		38.2 µM (active)
C1=CCCC=CCCC=CCC1	inactive	
CCCC(=O)OCC	inactive	
Cc1ccc(C)c(O)c1	inactive	
COC(=O)CC(=O)OC	inactive	
CCCCC(CC)COC(=O)c1ccc(C(=O)OCC(CC)CCCC)cc1 (stereo not drawn)	inactive	
CC(C)=CCC/C(C)=C/CO	inactive	
CNCc1ccc(NC(=O)c2c[nH]c3c2C(=O)CCC3)cc1	inactive	
CCCCCCCCCCCCCCCO	inactive	
COC(=O)c1ccccc1O	inactive	
CCc1cc(SCc2sc(-c3ccc(C(F)(F)F)cc3)nc2CN2CCN(c3ccc(OC)cc3)CC2)ccc1OCC(=O)O	inactive	
COc1ccc(/C=C/S(=O)(=O)NC(=O)c2ccc(C)cc2Cl)cc1	inactive	
CCOCCOCCOCCO	inactive	
Cc1ccc(S(=O)(=O)O)cc1C	inactive	
CC(=O)OCCC(C)C	inactive	
O=C(O)CC(O)C(=O)O (stereo not drawn)	inactive	
O=C1CCCCCN1	inactive	
CC(C)CCCCCCCOC(=O)CCCCC(=O)OCCCCCCCC(C)C	inactive	
Clc1nc(Cl)c(Cl)c(Cl)c1Cl	inactive	
Cn1c(=O)c2c(ncn2C)n(C)c1=O	inactive	
CC[C@H]1CC[C@H](NCc2cc3c(cc2OC)[C@H]2C[C@H]2C(=O)N3C)[C@H](c2ccccc2)N1	inactive	
O=C1OC(=O)C2C3C=CC(C3)C12 (stereo not drawn)	inactive	

assay: CCTE_Padilla_ZF_144hpf_TERATOSCORE: (Legacy) CCTE's 144 Hour Post-fertilization zebrafish Assay Teratoscore, Padilla Lab (AID 2283679; active = hit-call score of the fitted dose curve at least 0.9, where 1 is the maximum; inactive = score below 0.9;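 for AC50: zebrafish embryos with chorions exposed by immersion from 6-8 hpf to 5 dpf with daily renewal; teratogenicity score from eye scoring of death hatching and malformations at 144 hpf; higher score means more developmental defects relative to DMSO baseline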)
In short: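 Larvae scored by eye at 144 hpf for death, hatching and malformations after a day in clean Hanks'. Before that, daily-renewed exposure at 80 uM (0.4% DMSO, 26C) from roughly 6-8 hpf through 5 dpf, 4 embryos per chemical.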

Compound	outcome	AC50
CCCCC(CC)COC(=O)CCCCCCCCC(=O)OCC(CC)CCCC (stereo not drawn)	inactive	
C=CCCCCCCCCC(=O)O		60.1 µM (active)
COc1ccc(-n2nc(C(F)F)cc2-c2ccc(S(C)=O)cc2)cc1 (stereo not drawn)		88.9 µM (active)
COC(=O)CC(=O)OC	inactive	
CC(C)=CCC/C(C)=C/CO		15.4 µM (active)
CCc1cc(SCc2sc(-c3ccc(C(F)(F)F)cc3)nc2CN2CCN(c3ccc(OC)cc3)CC2)ccc1OCC(=O)O		5.47 µM (active)
COc1ccc(/C=C/S(=O)(=O)NC(=O)c2ccc(C)cc2Cl)cc1	inactive	
CC(=O)OCCC(C)C	inactive	
CC(C)CCCCCCCOC(=O)CCCCC(=O)OCCCCCCCC(C)C	inactive	
Clc1nc(Cl)c(Cl)c(Cl)c1Cl		8.13 µM (active)

assay: STM_H9_OrnithineISnorm_perc: Stemina devTOX quickPredict H9 human embryonic stem cell (hESC)-based Assay for Ornithine (ORN) Metabolite Biomarker, Normalized (AID 2283712; active = hit-call score of the fitted dose curve at least 0.9, where 1 is the maximum; inactive = score below 0.9;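 note: ornithine released into spent medium during last day measured by mass spectrometry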)
In short: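 Undifferentiated H9 hESCs exposed 72 h with daily media and compound renewal; final 24-h conditioned medium analysed by UPLC-HRMS. Ornithine peak area normalised to spiked C13 standard and to median 0.1% DMSO control; viability by CellTiter-Fluor.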

Compound	AC50	outcome
O=C1CCC(N2C(=O)c3ccccc3C2=O)C(=O)N1 (stereo not drawn)	0.124 µM (active)	
CNCc1ccc(NC(=O)c2c[nH]c3c2C(=O)CCC3)cc1		inactive
Cn1c(=O)c2c(ncn2C)n(C)c1=O		inactive
CC[C@H]1CC[C@H](NCc2cc3c(cc2OC)[C@H]2C[C@H]2C(=O)N3C)[C@H](c2ccccc2)N1	9.25 µM (active)	

assay: STM_H9_CystineISnorm_perc: Stemina devTOX quickPredict H9 human embryonic stem cell (hESC)-based Assay for Cystine (CYSS) Metabolite Biomarker, Normalized (AID 2283713; active = hit-call score of the fitted dose curve at least 0.9, where 1 is the maximum; inactive = score below 0.9)
In short: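 Undifferentiated H9 hESCs exposed 72 h, compound and media replaced every 24 h; final 24-h media analysed by UPLC-HRMS. Cystine normalized to C13 spike-in standard and median 0.1% DMSO control.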

Compound	outcome	AC50
O=C1CCC(N2C(=O)c3ccccc3C2=O)C(=O)N1 (stereo not drawn)	inactive	
CNCc1ccc(NC(=O)c2c[nH]c3c2C(=O)CCC3)cc1	inactive	
Cn1c(=O)c2c(ncn2C)n(C)c1=O		181 µM (active)
CC[C@H]1CC[C@H](NCc2cc3c(cc2OC)[C@H]2C[C@H]2C(=O)N3C)[C@H](c2ccccc2)N1		7.32 µM (active)
